Nrf2 ARE act: qHTS of Nrf2 Activators; AREc32 ARE-luciferase reporter (MCF7-derived line), luminescence, 24 h; Potency, µM (titrated, usually from 46.1 µM), inactives show at the top dose activation, most hits filed as activators; actives 0.31% (n = 410,000); note: % of control where 0% means no effect; nearly all actives have a fitted effect of over 65% in size
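Reporter line AREc32 (ARE-Fluc), seeded overnight in OPTI-MEM with 5% FBS; compound pin-transferred, 24 hr at 37 deg C, 5% CO2; luminescent read-out.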
Pin1 inh: qHTS Assay to Find Inhibitors of Pin1; Peptidyl-prolyl cis-trans isomerase NIMA-interacting 1 (Homo sapiens), Q13526; Pin1 FP peptide displacement, HiFluor488, 10 min; Potency, µM (doses to about 115 µM), for the others: top-dose activity, negative = inhibition, most hits filed as inhibitors; actives 0.009% (n = 390,000); AID 504891, 2011; active = well fitted inhibition curve with a large enough effect in the polarisation, with a control signal flat, not every such curve was filed as active; inconclusive = small, poorly fitted or top-dose-only effect, or effect the other way, or a change in a side signal; inactive = no such curve, though single readings can be large or run the other way; the % refers to the polarisation; note: % is set by controls: 0 for no effect and ±100 for the full control effect
Target sequence (Q13526 whole entry, looked up): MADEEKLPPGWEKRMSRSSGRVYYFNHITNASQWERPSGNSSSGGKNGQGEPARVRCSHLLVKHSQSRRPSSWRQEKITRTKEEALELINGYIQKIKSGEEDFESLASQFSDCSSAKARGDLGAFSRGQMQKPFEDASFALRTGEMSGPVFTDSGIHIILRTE
Nrf2 block: Nrf2 qHTS screen for inhibitors; A549 ARE-Fluc reporter, luciferase luminescence, 18-24 h; Potency, µM (titrated, usually from 46 µM), for inactives: at the highest dose activity change, negative = inhibition, hits mostly inhibitors; actives 2.1% (n = 360,000); AID 504444, 2011; note: % is set by controls: 0 for no effect and ±100 for the full control effect; nearly all actives have a fitted effect of over 60% in size
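Quantitative HTS in A549 cells stably bearing an antioxidant response element-firefly luciferase construct. Inhibition of Nrf2-driven transcription was scored by luminescence after 18-24 h of compound exposure at 37 °C.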
A549 tox-1: Nrf2 qHTS screen for inhibitors: counterscreen for cytotoxicity. actives 0.16% (n = 390,000). Potency, µM (highest dose often 46 µM), for the others: at the top dose activity change, negative = cytotoxicity, usual class: inhibitors. AID 504648, 2011. A549 ARE-Fluc cells, CellTiter-Fluor viability, 18-24 h; note: % is set by controls: 0 for no effect and ±100 for the full control effect
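A549 ARE_Fluc cells in 5% FBS OPTI-MEM were exposed to compounds in concentration-response for 18-24 h at 37 deg C. Viability was read by CellTiter-Fluor fluorescence (Ex 405/Em 525) after 30 min, before the luciferase read.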
FLuc enzyme inh: Nrf2 qHTS screen for inhibitors: Purified Fluc Biochemical Counterscreen for Hit Validation; shares compounds with Nrf2 block; purified firefly luciferase, luminescence inhibition; Potency, µM (series often up to 57.5 µM), for the others: top-dose activity change, negative = inhibition, most hits filed as inhibitors; actives 4% (n = 1,400); note: % is set by controls: 0 for no effect and ±100 for the full control effect; nearly all actives have a fitted effect of over 65% in size
Target sequence (P08659 whole entry, looked up): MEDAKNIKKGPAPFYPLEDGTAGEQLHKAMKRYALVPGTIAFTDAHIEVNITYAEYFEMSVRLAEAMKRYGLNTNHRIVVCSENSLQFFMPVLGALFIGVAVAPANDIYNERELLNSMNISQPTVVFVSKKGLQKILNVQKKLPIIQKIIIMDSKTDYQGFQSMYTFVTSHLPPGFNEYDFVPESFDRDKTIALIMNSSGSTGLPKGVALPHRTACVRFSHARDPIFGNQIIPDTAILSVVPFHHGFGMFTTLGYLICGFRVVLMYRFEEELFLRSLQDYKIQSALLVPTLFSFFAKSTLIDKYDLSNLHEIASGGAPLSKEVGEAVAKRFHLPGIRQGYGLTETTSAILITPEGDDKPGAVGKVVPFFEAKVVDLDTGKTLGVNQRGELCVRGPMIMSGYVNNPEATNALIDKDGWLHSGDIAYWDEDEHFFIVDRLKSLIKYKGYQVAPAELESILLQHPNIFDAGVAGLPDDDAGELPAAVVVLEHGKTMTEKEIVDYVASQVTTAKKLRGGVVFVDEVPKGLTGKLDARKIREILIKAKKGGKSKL
A549 tox-2: Nrf2 qHTS screen for inhibitors: A549 ARE-Fluc Cytotoxicity Counterscreen for Hit Validation | actives 2% (n = 1,400) | shares compounds with Nrf2 block | AID 720523, 2013 | A549 ARE-Fluc cells, cytotoxicity counterscreen | Potency, µM (top dose mostly 46.1 µM), inactives show top-dose activity change, negative = cytotoxicity, hits mostly inhibitors;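 note: cells exposed to compounds for 18 to 24 hours; % is set by controls: 0 for no effect and ±100 for the full control effect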
Nrf2 ARE inh: Nrf2 qHTS screen for inhibitors: Nrf2 A549 ARE-Fluc Confirmation Assay for Hit Validation; shares compounds with Nrf2 block; A549 ARE-firefly luciferase reporter, luminescence; Potency, µM (highest dose often 46.1 µM), for inactives: top-dose activity change, negative = inhibition, usual class: inhibitors; actives 74% (n = 1,400); AID 720524, 2013; note: % is set by controls: 0 for no effect and ±100 for the full control effect; nearly all actives have a fitted effect of over 65% in size
* = called active by the depositor; ? = inconclusive; . = no result given; ! = not confirmed by another sample. In the library only some 2.2% were active in any assay of this set; here they are far more common. Unless noted, calls come from the whole dose curve; as a rule, active = well fitted curve in the direction sought with a large enough effect; inconclusive = small, poorly fitted or top-dose-only effect, or another doubt; inactive = no such curve, though single readings can be large; an effect the other way counts as inactive or inconclusive. Potency is the fitted concentration of half-maximal effect.

SMILES | Nrf2 ARE act | Pin1 inh | Nrf2 block | A549 tox-1 | FLuc enzyme inh | A549 tox-2 | Nrf2 ARE inh
CCCCN(CC)CCNC(=O)c1nn(C)c2c1CS(=O)(=O)c1ccccc1-2 | 0% | 2% | -11% | 10% | . | . | .
CCc1c(C)nc2ncnn2c1NCCc1ccc(Cl)cc1 | 3% | -7% | 7.3µM* | -11% | 1% | -12% | 4.6µM*
Fc1ccc2[nH]c3c(N4CCc5ccccc5C4)ncnc3c2c1 | 4% | 5% | 7.3µM* | ? | -15% | -16% | .
OC(c1cccc(OCc2ccccc2)c1)c1nnc(-c2ccccc2)o1 (stereo not drawn) | 1% | ? | ? | -6% | . | . | .
O=C(O)CCN1C(=O)C2C3C=CC(C3)C2C1=O (stereo not drawn) | 0% | 0% | 14% | 4% | . | . | .
Cc1ccc(C(=O)N2CCN(c3ccc(NC(=O)c4ccc5c(c4)OCCO5)cc3)CC2)cc1 | 0% | 3% | 7.3µM* | -19% | 0% | -22% | ?
O=C(CN1CCN(c2ccccn2)CC1)Nc1ccccc1 | 1% | -8% | . | -10% | . | . | .
CCC(C)C(NC(=O)CCC(=O)OCC(=O)[C@@]1(O)CCC2[C@@H]3CCC4=CC(=O)C=C[C@]4(C)C3[C@@H](O)C[C@@]21C)C(=O)O (stereo partly drawn) | 0% | -4% | 0.18µM* | 4% | 3% | -4% | 0.21µM*
O=C(Nc1ccc(Br)cc1)c1cccc(S(=O)(=O)Nc2cnc3ccccc3c2)c1 | 10% | 10% | 2.9µM* | ? | ? | -14% | 18µM*
Cc1ccccc1SCC(=O)N1CCN(c2ccc(C(F)(F)F)cn2)CC1 | 1% | 7% | 3.7µM* | -1% | -1% | -4% | ?
CCC(C(=O)Nc1cc(C)ccc1C)n1c(=O)c(C(F)(F)F)nc2ccccc21 (stereo not drawn) | -1% | -3% | 0% | 18% | . | . | .
CCC(C)(C)c1ccc(OCCCC[n+]2cccc(C)c2)c(C(C)(C)CC)c1 | -2% | 8% | 8.2µM* | ? | -5% | ? | 6.5µM*
CCOC(=O)N1CCC(n2c(SCC(=O)NCc3ccccc3)nc3ccccc3c2=O)CC1 | 0% | -9% | -15% | -3% | . | . | .
Cc1ccc(C)c(Cn2c(=O)n(CCCCC(=O)NCc3ccc4c(c3)OCO4)c(=O)c3ccccc32)c1 | -1% | 23% | -13% | 2% | . | . | .
COc1cc(NCCCC(C)N)c2ncccc2c1 (stereo not drawn) | -4% | ? | 5.8µM* | ? | -4% | -23% | ?
CC1(C)CC2CC(C)(CN2S(=O)(=O)c2ccc(C(=O)Nc3ccc(S(=O)(=O)N4CCOCC4)cc3)cc2)C1 (stereo not drawn) | 1% | 21% | 1.5µM* | ? | 0% | 2% | 4.1µM*
Cc1nn(Cc2ccc(Cl)cc2)c(C)c1NC(=O)CSc1nc2c(c(C(F)(F)F)n1)CCc1ccccc1-2 | 0% | 1% | 9.2µM* | ? | -8% | ? | ?
O=C1CCN(CCc2ccccc2)CCN1C(CSc1ccc(Br)cc1)Cc1ccccc1 (stereo not drawn) | . | 53% | ? | ? | . | . | .
Cn1c(/C(C#N)=C(\O)c2ccc(Br)s2)nc2ccccc21 | 2% | -1% | ? | 25% | . | . | .
Cc1ccc(NS(=O)(=O)c2ccc(C(=O)N3CCN(c4ncccn4)CC3)cc2)cc1 | 1% | 1% | 5.8µM* | ? | -1% | -4% | 8.2µM*
COc1ccc(CN(C)C(=O)/C=C/c2ccc(S(=O)(=O)N3CCCCCC3)cc2)cc1 | 2% | -1% | 9.2µM* | -15% | -12% | -18% | ?
CN(Cc1ccc(Cl)cc1)C(=O)c1ccc(S(=O)(=O)NCc2ccco2)cc1 | 0% | 6% | 9.2µM* | -12% | 0% | 0% | 7%
COc1ccc(NC(=O)CC2C(=O)N(c3ccc(C)cc3)C(=O)N2Cc2ccc(C)cc2)cc1 (stereo not drawn) | 0% | -4% | -2% | 3% | . | . | .
CN(C)c1cccc(-c2cnc(N3CCC(C(N)=O)CC3)nc2)c1 | . | 4% | . | . | . | . | .
O=S(=O)(c1ccc(NC(=S)NCCC(c2ccccc2)c2ccccc2)cc1)N1CCOCC1 | 1% | 35% | 4.1µM* | ? | -12% | -25% | ?
SMILES | Nrf2 ARE act | Pin1 inh | Nrf2 block | A549 tox-1 | FLuc enzyme inh | A549 tox-2 | Nrf2 ARE inh
CC(=O)c1c(C)[nH]c(C(=O)OCC(=O)NCc2ccc(Cl)cc2)c1C | 6% | 2% | 8.2µM* | -14% | 2% | 0% | 13µM*
CC(C)C[C@H](N)c1cn([C@@H](CCCCN)C(=O)N2CCNCC2)nn1 | -3% | 0% | 1µM* | ? | 0% | 1% | ?
COc1ccc(C2/C=C\CN(S(=O)(=O)CC34CCC(CC3=O)C4(C)C)CC(=O)N2Cc2ccc(F)cc2)cc1 (stereo not drawn) | . | 1% | -7% | -2% | . | . | .
CC1CCCC=CC2CC(OC(=O)CN(C)C)CC2C(O)C=CC(=O)O1 (stereo not drawn) | -1% | -4% | 0.21µM* | ? | 1% | ? | 0.41µM*
O=C(CCCc1nc(-c2ccc(Cl)cc2)no1)NC1CCCCC1 | 0% | -2% | 3.7µM* | -15% | 0% | -1% | .
COc1ccc(S(=O)(=O)NCc2cccnc2)cc1Br | 0% | 1% | 7.3µM* | -7% | 3% | -3% | ?
CCCCCCCCCCOC(=O)Cn1c(COc2ccccc2)[n+](C)c2ccccc21 | -3% | 0% | ? | -8% | . | . | .
Nc1c(C(=O)NCc2ccccc2)c2nc3ccccc3nc2n1CCCN1CCOCC1 | -3% | 0% | ? | -14% | . | . | .
Cc1cc(=O)[nH]c(N/N=C/c2cc(C)n(CC(F)(F)F)c2C)n1 | 1% | ? | 4.1µM* | -12% | -7% | -20% | 1.5µM*
Cc1ccc2[nH]cc(/C=C/c3cc[n+](C)cc3)c2c1 | 11% | ? | 1.8µM* | -42% | 0% | -30% | 1.3µM*
Cc1ccc(S(=O)(=O)NCCc2sc3nc(-c4ccccc4)nn3c2C)cc1C | -1% | 10% | . | -30% | . | . | .
O=c1oc(-c2ccco2)nc2c1cnn2-c1ccccc1 | 0% | 1% | . | 1% | . | . | .
CCOc1ccc(CNC(=O)C2Cc3ccccc3N2C(=O)CC)cc1OC (stereo not drawn) | 0% | -8% | . | 0% | . | . | .

From PubChem BioAssay
